Experimental data published in ChEMBL document CHEMBL4513146, “CO-ADD screening of Karazin Kharkiv National University (Ukraine) compounds”.
Results with a measured potency or affinity are listed apart.

Legend:
[1] = system: Staphylococcus aureus; settings: Concentration 32 ug.mL-1;; ASSAY_TEST Inhibition of Bacterial Growth; detection method Absorption (OD600); MEDIA CAMHB; plate type 384well; NBS; CORNING #3640; time 18 hr
[2] = system: Escherichia coli; settings: Concentration 32 ug.mL-1;; ASSAY_TEST Inhibition of Bacterial Growth; detection method Absorption (OD600); MEDIA CAMHB; plate type 384well; NBS; CORNING #3640; time 18 hr

Compound	Inhibition [1] [%]	Inhibition [2] [%]
CCc1ccc(N(Cc2ccc(C)cc2)S(=O)(=O)c2cccn3c(CC)nnc23)cc1	5.86	-4.79
COc1ccc(NC(=O)Cn2nc3c(SC4CCCCC4)nccn3c2=O)cc1	-2.9	-3.75
CCc1nnc2c(SCC(=O)Nc3ccc(C)cc3Cl)nc3ccccc3n12	2.52	2.69
COc1cc(NC(=O)C(C)Sc2nnc3c(=O)n(-c4ccccc4OC)ccn23)cc(OC)c1 (centres undefined)	15.1	-4.09
COc1cccc(-n2ccn3c(SCC(=O)c4cc(C)c(C)cc4C)nnc3c2=O)c1	15.67	-4.7
COc1cccc(-n2ccn3c(SCC(=O)c4c[nH]c5ccccc45)nnc3c2=O)c1	3.92	-5.66
Cc1ccc(Cn2nc3c(=O)n(-c4cccc(F)c4)ccn3c2=O)cc1	6.58	-11.98
CCCCOc1ccc(-c2cc3c4nnc(SCC(=O)Nc5ccc(CC)cc5)n4ccn3n2)cc1	-9.56	-11.54
CC(C)c1ccc(NC(=O)Cn2nc3ccc(SCc4ccc(Cl)cc4)nn3c2=O)cc1	4.11	-6.33
O=C(Cn1nc2c3sc(N4CCCC4)nc3ncn2c1=O)Nc1ccccc1Cl	4.77	-9.42
COc1cccc(-n2ccn3c(SCC(=O)Nc4ccccc4Cl)nnc3c2=O)c1	11.46	-4.64
CCc1nnc2ccc(S(=O)(=O)N(Cc3cccc(OC)c3)c3cccc(F)c3)cn12	-0.28	-5.95
